OTUD3 inh: human OTUD3 deubiquitinase inhibition. Q5T2D3. purified OTUD3, Ub-rhodamine fluorescence, 2 h. inhibition, % at 25 µM. hit rate 0.7% among 47,000. AID 1645858
Target sequence (Q5T2D3 whole entry, looked up): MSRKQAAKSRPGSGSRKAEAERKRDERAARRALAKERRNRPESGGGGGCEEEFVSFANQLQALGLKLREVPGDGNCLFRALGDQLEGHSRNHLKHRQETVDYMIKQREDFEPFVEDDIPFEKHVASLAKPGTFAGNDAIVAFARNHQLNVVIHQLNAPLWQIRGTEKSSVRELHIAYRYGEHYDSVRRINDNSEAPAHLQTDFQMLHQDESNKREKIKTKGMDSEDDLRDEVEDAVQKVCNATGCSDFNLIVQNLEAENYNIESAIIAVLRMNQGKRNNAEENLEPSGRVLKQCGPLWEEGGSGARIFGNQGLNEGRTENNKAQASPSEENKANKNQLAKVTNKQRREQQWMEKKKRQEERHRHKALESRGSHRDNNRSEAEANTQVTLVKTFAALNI
USP17 block: blocks human USP17 ubiquitin-rhodamine cleavage. purified USP17, Ub-rhodamine cleavage fluorescence, 3 h. A8MUK1. inhibition, % at 50 µM. hit rate 6.5% among 47,000
USP28 block: inhibitors of human USP28 deubiquitinase | Q96RU2 | purified USP28, Ub-rhodamine cleavage fluorescence, 30 min | inhibition, % at 25 µM | hit rate 3% among 47,000
USP30 block: blocks human USP30 ubiquitin-rhodamine cleavage; Q70CQ3; purified USP30, Ub-rhodamine cleavage fluorescence; inhibition, % at 25 µM; hit rate 5.3% among 47,000; AID 1645860
Starred values were filed as active, the others as inactive; i = inactive; / = no result shown. Sampled rows, rich in hits. Any-hit rate of the full collection: about 12%. No stated cut-off is given here; in the data, active means inhibition above about 30%; inactive means the rest.

SMILES	OTUD3 inh	USP17 block	USP28 block	USP30 block
COc1ccc(OCCNC(=O)c2ccccc2C(F)(F)F)cc1	0	0	-10	-9
CC(C)c1cc(C(=O)N2CCCC2c2ccc(Cl)cc2)no1 (centres undefined)	5	11	5	-3
Cc1nc2ccc(NC(=O)COc3ccccc3[N+](=O)[O-])cc2s1	-2	/	6	57*
Cc1cc(C)cc(NC(=O)Cc2nc(-c3ccccn3)n[nH]2)c1	-4	-52	-10	-1
CC(C)=CCc1ccc2[nH]cc(C3=C(O)C(=O)C(c4c[nH]c5ccccc45)=C(O)C3=O)c2c1	9	43*	21	-116
COc1cc(NC(=O)c2cc(-c3ccncc3)n(-c3ccccc3)n2)cc(OC)c1	13	4	40*	11
O=C(Cn1ccc2ccc(N3CCOCC3)nc21)NCc1ccc(F)cc1F	-100	-82	-110	-377
Cc1cc(C(=O)N[C@H]2[C@H](O)[C@H](O)C[C@@H]2c2ccccc2)c(C)o1	-2	1	0	-12
CCOc1ccc(-n2ccnc(SCC(=O)Nc3ccccc3F)c2=O)cc1	18	28	13	32*
Cc1ccc2oc(C(=O)NCC(c3ccccc3Cl)N3CCCC3)cc(=O)c2c1 (centres undefined)	3	/	0	8
COc1ccc(CNc2ncc(C(=O)NC3CCCCC3)c(C)n2)cc1	-9	-7	-11	-30
NS(=O)(=O)c1ccc(CCNC(=O)C(=O)c2c[nH]c3ccccc23)cc1	7	10	36*	15
O=C(COC(=O)c1cc(Cl)c2c(c1)OCO2)Nc1ccc2[nH]c(=O)[nH]c2c1	31*	57*	51*	-27
O=C(NC(c1ccccc1)c1nnc(N2CCCC2)o1)c1ccc(F)cc1 (centres undefined)	3	-2	8	6
COc1cccc(S(=O)(=O)N2CCCn3nnc(COCC4CC4)c3C2)c1	6	2	-1	19
COc1cccc(NC(=O)C2Cn3ccnc3C3(CCN(C(C)=O)CC3)O2)c1 (centres undefined)	32*	-20	-15	-42
FC(F)(F)c1ccc(N2CCC(C(c3ccccc3)c3ccccc3)CC2)nc1	-1	-9	-7	0
CC(C)CCCCCCCCCCC(=O)N(C)[C@H](CO)C(=O)N[C@H](C)C(=O)NCC(=O)N(C)C1C(=O)N[C@@H](C)C(=O)NC(C(=O)O)Cc2ccc(O)c(c2)-c2cc1ccc2O (some centres undefined)	6	7	56*	33*
COc1ccc(CN2CCc3oc(C)c(C(=O)NCc4cccnc4)c3C2)cc1	-42	-35	-51	-146
COc1cccc(CN2C(=O)c3ccccc3Sc3ccc(C(=O)NC4CCCC4)cc32)c1	11	9	20	22
O=C(Nc1ccccc1)c1ccn(COc2ccccc2F)n1	-4	-2	25	-5
COc1ccc(C2CC(=O)N(Cc3ccc(F)cc3)C(=O)C2)cc1OC	15	47*	4	7
O=c1c2[nH]c3ccc(Br)cc3c2ncn1CCO	-4	24	1	3
CCOc1ccc2ccccc2c1C(=O)N1CC(=O)Nc2ccc(C)cc2C1c1ccc(F)cc1 (centres undefined)	-1	9	17	43*
CC(=O)NCc1nc(-c2ccc(N3CCC(C)CC3)cc2)no1	0	-4	-9	-7
SMILES	OTUD3 inh	USP17 block	USP28 block	USP30 block
Cc1nc(-c2ccc(C(=O)Nc3ccc(F)cc3)cc2)cs1	10	19	21	33*
c1cncc(-c2cnc3sc(NC4CCCCC4)nn23)c1	11	35*	12	25
COc1ccc(CNC(=O)c2ncoc2-c2ccc(OC)cc2)cc1	18	8	25	21
CCC(=O)N(C1CCOCC1)C1CCN(S(=O)(=O)c2cccc(Cl)c2)CC1	2	0	3	-1
CCCN1Cc2cccc(C(=O)NCc3ccc4c(c3)OCO4)c2C1=O	11	8	35*	16
Cc1cc(=O)[nH]c(SCC(=O)c2cc(C)n(CCC3=CCCCC3)c2C)c1C#N	-36	47*	-58	-271
Cc1cc(C(F)(F)F)n2nc(C3CCN(C(=O)c4cnn(C)c4C)C3)cc2n1 (centres undefined)	-22	50*	-18	-44
FC(F)(F)c1cccc(Nc2nc(-c3ccccn3)nc3ccccc23)c1	-4	74*	88*	52*
O=C(Cn1c(=O)c2sccc2n(CC(=O)NCCC2=CCCCC2)c1=O)NCc1ccccc1Cl	2	48*	/	/
c1ccc(CCCN2CCc3nc4cccnc4cc3C2)cc1	-194	-159	-238	i
Cc1cccc(Cn2cc(C(=O)O)c3ccccc3c2=O)c1	0	-5	8	-4
CCN1CCN(c2ncc(-c3cc(=O)[nH]c(Nc4nc(C)c5ccc(C)cc5n4)n3)c(C)n2)CC1	15	8	2	14
O=C(Cn1ncc2cc([N+](=O)[O-])ccc21)N1CCc2ccccc21	-25	-4	-42	-191
CO[C@H]1/C=C/OC2(C)Oc3c(C)c(O)c4c(c3C2=O)C2(C=C(NC(=O)/C(C)=C\C=C\[C@H](C)[C@H](O)[C@@H](C)[C@@H](O)[C@@H](C)[C@H](OC(C)=O)C1C)C4=O)OCC(=O)O2 (some centres undefined)	6	60*	23	-49
Cn1c(=O)[nH]c(=O)c2c1nc(NCCCO)n2CC(=O)c1ccccc1	7	13	10	40*
CCOC(=O)c1ccc(NC(=O)C2CCCN(c3nc(-c4ccc(OC)cc4)no3)C2)cc1 (centres undefined)	14	19	19	37*
C=C1CCC[C@]2(C)C[C@H]3OC(=O)C(CN4CCCCC4C)[C@H]3CC12 (some centres undefined)	0	0	-9	43*
O=c1c(S(=O)(=O)c2cc(F)cc(F)c2)c[nH]c2cc(Cl)ccc12	4	52*	1	29
O=C(NCc1ccccc1)C(Cc1ccccc1)NS(=O)(=O)c1ccc2c(c1)OCCO2 (centres undefined)	16	86*	56*	52*
COc1cnc(-c2ccccn2)nc1Sc1ccccc1Cl	26	39*	5	87*
O=C1CC(C(=O)Nc2ccccc2)n2nc(-c3ccccc3)cc2N1 (centres undefined)	7	11	12	34*
CC(CCc1ccccc1)NCc1c(C(=O)O)n(Cc2ccc(F)cc2)c2ccccc12 (centres undefined)	9	2	34*	4
CCN1C(=O)c2cccnc2Sc2cc(NC(=O)c3ccc(Cl)s3)ccc21	0	-15	51*	-63
COc1cc(-n2c(=O)c3ccccc3n(CC(=O)NCC3CCCO3)c2=O)cc(OC)c1OC (centres undefined)	2	2	3	1
O=C1CC(C(=O)Nc2ccc(Cl)cc2Cl)n2ncc(-c3ccccc3)c2N1 (centres undefined)	-6	-7	-10	-10
Cc1ccc2nc(N3C(=O)c4oc5ccccc5c(=O)c4C3c3ccco3)sc2c1 (centres undefined)	4	-9	4	-49
CC1CSc2ccc(S(=O)(=O)CCC(=O)N3CCCCC3)cc2NC1=O (centres undefined)	0	-2	-1	-3
COc1ccc(Cl)cc1NC(=O)COC(=O)C(Cc1c[nH]c2ccccc12)NC(=O)c1ccccc1Cl (centres undefined)	14	20	4	31*
O=C(Nc1ccccc1F)C1CN(C(=O)c2ccc3c(c2)OCO3)C1	1	-2	0	-16
Fc1ccc(-c2nc(-c3cnccn3)no2)c(Cl)c1	0	19	12	36*
